In PubChem BioAssay (NCI) one finds growth data, which are given here for 25 compounds.

Compounds without any hit were thinned out: in the full panel of roughly 83,000, 20% have a hit.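 Compound tested at a single concentration for 48 hours in 96-well plates; a percent growth value below 10 was scored as active.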 Values without a mark were called inactive. Activity calls are given as the source filed them.

Holding throughout (assay): NCI-60 one-dose screen, 48 h (100 = growth as untreated, 0 = no growth, -100 = all killed)
What all share (conditions): 10 µM unless noted

The subject of experiment [1] is DU-145 prostate.
Experiment [2] relates to K-562 leukemia.
Experiment [3] relates to MALME-3M melanoma.
For experiment [4], the system named is MDA-MB-231 breast.
Experiment [5] deals with RXF 393 renal.
Experiment [6] concerns SF-268 CNS.
The test system of experiment [7] is SF-295 CNS.
The subject of experiment [8] is SF-539 CNS.
Experiment [9] concerns UACC-257 melanoma.
In experiment [10] the test system is M14 melanoma.

With `Cc1nn(-c2ccccc2)c(Oc2c(Cl)cccc2Cl)c1/C=N/N=c1\sc2ccccc2n1C`, the growth in [1] is 67.7%; in experiment [2], 28.3%; in experiment [3], 81.6%; in [4] it was 51.3%; in experiment [5], 54.7%; in experiment [6], 52.2%. The growth is 54.3% in experiment [7], 49.9% in [8], 71.3% in experiment [9] and 60.8% in [10].
Regarding `CC(=O)O[C@@H]1C2CCC3C(CC[C@@]4(C)C3CC[C@@H]4C(C)N(C)C)[C@@]2(C)CC[C@@H]1NC(=O)C=C(C)C` (stereo not given in full), the growth is 51.4% in experiment [1]; 2.24% (active) in [2]; -59.4% (active) in experiment [3]; -10.3% (active) in experiment [4]; -51.5% (active) in [5]; -23.4% (active) in experiment [6]. Also, the growth in experiment [7] was -15.3% (active); in experiment [8] it was -52.7% (active); in [9] it was -40.9% (active); in experiment [10], -44.4% (active).
In the case of `COc1cc2cc(CN3CCN(c4nccc(-c5ccc6ccccc6c5)n4)CC3)c(=O)[nH]c2cc1OC`, the growth was 74% in experiment [1]; 13.6% in experiment [2]; 103% in experiment [3]; 73.8% in experiment [4]; 81.8% in [5]; 94% in [6]. For the same compound, the growth was 101% in [7], 110% in experiment [8], 77% in experiment [9] and 109% in experiment [10].
As to `COc1cc2nc(-c3ccc(C(F)(F)F)cc3)cc(OCCN3CCCCC3)c2cc1OC`, the growth in experiment [1] was 70.9%; in experiment [2] it was 53.4%; in [3] it was 74.4%; in experiment [4], 54.1%; in experiment [5] it was 62.4%; in experiment [6], 75.8%. The growth in [7] was 77.5%; in [8] it was 74.4%; in experiment [9], 36.6%; in experiment [10], -11.8% (active).
Regarding `COc1ccc(OC)c(CCn2cncc2-c2c[nH]c3ccccc23)c1`, the growth is 88.4% in [1]; 42.4% in experiment [2]; 74.5% in experiment [3]; 72.2% in experiment [4]; 74.4% in experiment [5]; 71.1% in [6]. Besides, the growth is 71.6% in experiment [7], 88.5% in experiment [8], 80.8% in experiment [9] and 73.3% in experiment [10].
For the compound `CCOC(=O)c1cc(C#N)n2ccc3ccccc3c12`, the growth in [1] was 103%; in [2], 106%; in [3], 104%; in [4], 102%; in experiment [5], 98.9%; in experiment [6], 94.2%. The growth in experiment [7] is 96.5%; in experiment [8], 98.7%; in [9] it was 104%; in experiment [10], 108%.
On to `CCCCCCNC(=O)Oc1ccc(/C(=C(\C)c2ccccc2)c2ccc(OCCN3CCCCC3)cc2)cc1`, for which the growth in experiment [1] was 82.8%; in [2], 4.69% (active); in [3] it was 34.2%; in experiment [4], 78.1%; in experiment [5], 47.6%; in experiment [6] it was 68.3%. Further, the growth was 35.4% in experiment [7], 23.3% in experiment [8], -0.337% (active) in experiment [9] and -22.9% (active) in [10].
`O=S(=O)(NCCNc1nccc(-c2c(-c3cccc(F)c3)nc3sccn23)n1)c1ccc(Cl)cc1`: the growth in [1] was 54.2%; in experiment [2], 41.3%; in [3], 82.6%; in experiment [4], 91.1%; in experiment [5], 69%; in experiment [6] it was 52.9%. The growth in [7] is 63.7%; in experiment [8], 82.5%; in experiment [9], 88.7%; in [10] it was 56.6%.
`O=C(Nc1cccc(C2=NCCN2)c1)c1ccc(-c2ccc(C(=O)Nc3cccc(C4=NCCN4)c3)cc2)cc1`: the growth in experiment [1] was 39.1%; in [2], 35.5%; in [3] it was 9.06% (active); in experiment [4] it was 79.6%; in [5], 122%; in [6] it was 90.2%. For the same compound, the growth was 71.1% in experiment [7], 97.5% in [8], 36.7% in experiment [9] and 77.7% in experiment [10].
As to `COc1cc2nc(-c3ccc(Cl)cc3)cc(OCCCN3CCCCC3)c2cc1OC`, the growth in experiment [1] is 40.9%; in experiment [2], 14.3%; in experiment [3], 46.1%; in [4] it was 27.4%; in [5], 39.1%; in experiment [6], 57.5%. For the same compound, the growth is -51.3% (active) in experiment [7], 49.5% in experiment [8], -0.848% (active) in [9] and -28.2% (active) in experiment [10].
On to `COc1ccccc1/C(C)=N/NC(=O)CSc1nc2ccccc2c(=O)n1Cc1ccc(S(N)(=O)=O)cc1`, for which the growth in experiment [1] was 108%; in experiment [2], 98.2%; in experiment [3], 103%; in experiment [4] it was 96.6%; in [5], 95.9%; in [6], 89.2%. For the same compound, the growth is 93.9% in [7], 94.4% in experiment [8], 95.4% in experiment [9] and 108% in [10].
For `O=C(Nc1ccccc1)Nc1ccc2cc3ccc(NC(=O)Nc4ccccc4)cc3nc2c1`, the growth was 39.2% in experiment [1]; 1.08% (active) in experiment [2]; -9.29% (active) in [3]; -51.4% (active) in experiment [4]; 28.5% in [5]; -22.4% (active) in experiment [6]. Also, the growth was 17.8% in experiment [7], -56% (active) in experiment [8], 104% in experiment [9] and 47.2% in experiment [10].
As for `Cc1nc2sccn2c1-c1nc2sccn2c1/C=C1/C(=O)Nc2ccccc21`, the growth in [1] is 48%; in experiment [3] it was 50%; in experiment [4] it was 44.6%; in experiment [5] it was 32.7%; in experiment [6], 60.9%; in experiment [7], -8.95% (active). Also, the growth was 16.4% in [8], 51.8% in experiment [9] and 34.2% in experiment [10].
With `O=C(Cc1ccc(/C=C/C(=O)c2nccs2)cc1)Nc1ccccc1`, the growth was 105% in experiment [1]; 23.3% in experiment [2]; 98.4% in [3]; 94.8% in experiment [4]; 103% in experiment [5]; 95% in experiment [6]. Besides, the growth in experiment [7] is 97.1%; in experiment [8], 99.9%; in [9] it was 88.6%; in experiment [10], 93.1%.
As to `S=c1cc(S)c2cc(Br)ccc2[nH]1`, the growth in experiment [1] is 105%; in experiment [2], 94.9%; in [3], 98.4%; in experiment [4], 81.5%; in experiment [5] it was 111%; in [6] it was 99%. The growth is 100% in experiment [7], 97.7% in experiment [8], 87.1% in [9] and 90% in experiment [10].
As to `COc1ccc(/C=C/c2nc(Nc3ccc(S(=O)(=O)Nc4nc(C)cc(C)n4)cc3)c3ccccc3n2)cc1`, the growth in [1] is 71.3%; in experiment [3], 89.6%; in experiment [4], 61.3%; in experiment [5], 94.3%; in experiment [6] it was 75.3%; in [7] it was 63.8%. Besides, the results for the growth in [8], in experiment [9] and in [10] were 96.8%, 78.6% and 47.1%, respectively.
Take `Cc1ccc(-n2nc3c(c(C#N)c2=O)CC(c2ccccc2[N+](=O)[O-])C([N+](=O)[O-])=C3O)cc1` (stereo not given): the growth in experiment [1] is 79.8%; in [3], 79.5%; in experiment [4] it was 70.7%; in [5] it was 81.9%; in experiment [6] it was 85.7%; in experiment [7] it was 105%. In addition, the results for the growth in experiment [8], in experiment [9] and in [10] were 96.9%, 93.8% and 92.1%, respectively.
In the case of `Oc1cccc(CCc2ccc(Oc3cc(CCc4cccc(O)c4)cc(O)c3O)cc2)c1`, the growth in experiment [1] is 88.8%; in experiment [3], 110%; in [4] it was 72.8%; in experiment [5] it was 81%; in [6], 51.7%; in experiment [7] it was 96.7%. In addition, the growth in experiment [8] was 73.9%; in experiment [9] it was 95.6%; in experiment [10], 81.2%.
As to `CCCNC(=O)Oc1ccc(/C(=C(\C)c2ccccc2)c2ccc(OCCCN(C)C)cc2)cc1`, the growth in experiment [1] was 89.7%; in experiment [2], 11.5%; in experiment [3] it was 40.8%; in experiment [4] it was 59.4%; in [5], 71.1%; in [6], 71.8%. For the same compound, the growth in experiment [7] is 64%; in experiment [8], 63.9%; in experiment [9] it was 8.5% (active); in experiment [10], 25.2%.
In the case of `COc1ccc(C/C(C)=C(/c2ccc(OCCCN(C)C)cc2)c2ccc(OC(C)=O)cc2)cc1`, the growth in experiment [1] is 89.2%; in [2], 3.38% (active); in experiment [3] it was 79%; in experiment [4] it was 66.8%; in experiment [5], 65.6%; in [6] it was 71%. Also, the growth in experiment [7] is 27.1%; in [8], 72.6%; in experiment [9] it was 73.6%; in [10], 50.6%.
Consider `CNC(=O)c1cccc(Cn2nc(C)c(NC(=O)c3ccc(COc4ccc(C(F)(F)F)cc4C)cc3)c2C)c1`, for which the growth in [1] was 58.9%; in [2], 23.3%; in [3] it was 77.5%; in experiment [4] it was 79.4%; in experiment [5], 70.4%; in [6] it was 61.9%. Further, the growth in experiment [7] is 27.9%; in experiment [8], 71.7%; in [9] it was 8.63% (active); in experiment [10], 41.6%.
As for `COc1cc(/C=N/NC(=O)c2cnn3c2NC(c2ccccc2)C3)ccc1OCc1ccccc1` (stereo not given), the growth was 6.15% (active) in [1]; 3.64% (active) in experiment [2]; -20.5% (active) in experiment [3]; 5.81% (active) in [4]; -4.25% (active) in experiment [5]; 19.6% in experiment [6]. For the same compound, the growth was -48.3% (active) in experiment [7], -52.6% (active) in [8], 18.5% in experiment [9] and 14.8% in experiment [10].
Take `COc1ccc(/C=C/C(=O)Nc2cc(/C=C\c3cc(OC)c(OC)c(OC)c3)cc(OC)c2OC)cc1OC`: the growth in [1] was 53.2%; in [3], 32.8%; in [4], 52%; in experiment [5] it was -5.89% (active); in experiment [6] it was 31.5%; in experiment [7] it was 4.33% (active). Besides, the growth in experiment [8] is 28.6%; in experiment [9], 50.7%; in experiment [10], 5.78% (active).
Regarding `Cn1ccnc1C(=O)/C=C/c1ccc(CC(=O)NC2CCCCC2)cc1`, the growth in experiment [1] was 6.25% (active); in experiment [2] it was 18%; in experiment [3], 92%; in experiment [4], 65.1%; in [5] it was 73.2%; in [6], 40.9%. The growth in [7] is 77.8%; in [8] it was 63.7%; in experiment [9], 84.8%; in [10] it was 89.8%.
Regarding `CCOC(=O)[C@@H](C)C[C@H](Cc1ccccc1)NC(=O)c1csc([C@@H](C[C@H](C(C)C)N(C)C(=O)[C@@H](NC(=O)[C@H]2C[C@H](O[Si](C)(C)C(C)(C)C)CCN2C)C(C)C)OC(C)=O)n1`, the growth was -21.4% [9.25 µM] (active) in experiment [1]; 3.46% [9.25 µM] (active) in experiment [2]; 18.1% [9.25 µM] in experiment [3]; -34.7% [9.25 µM] (active) in experiment [4]; -10.3% [9.25 µM] (active) in experiment [5]; 4.82% [9.25 µM] (active) in experiment [6]. The growth is -15.6% [9.25 µM] (active) in [7], -49.7% [9.25 µM] (active) in experiment [8], 21.3% [9.25 µM] in experiment [9] and -42.2% [9.25 µM] (active) in experiment [10].
